Out of some 94,000 compounds screened, about 2,100 (2.2%) were called active. The entries come from a sample that favours actives as a whole. A number with no mark means an inactive call. No stated cut-off is given here; in the data, active means activity change below about -80%; inconclusive means no clear call, values can overlap the other calls; inactive means above that.
Experiment: Dd2 malaria parasite growth inhibition – SYBR Green fluorescence, single dose replicates, primary screen (AID 1159554)
Conditions: P. falciparum Dd2 growth, 72 h, at 10 µM, hits give low values

With `C[C@@H]1CN([C@H](C)CO)S(=O)(=O)c2ccc(/C=C/c3ccccc3)cc2O[C@@H]1CN(C)Cc1ccccc1` as the compound, how does the activity change read?
The activity change was -19.9%.

With `C[C@@H]1CN([C@@H](C)CO)S(=O)(=O)c2ccc(C#Cc3ccncc3)cc2O[C@@H]1CN(C)S(=O)(=O)c1ccccc1` as the compound, how does the activity change read?
The activity change was -55.9%.

For `COc1cccc(C#Cc2ccc([C@H]3[C@@H](CO)N(C(=O)c4ccccn4)[C@H]3C#N)cc2)c1`, which activity change is on record?
The activity change was -92% (active).

Which activity change does the source give for `C[C@H](CO)N1C[C@H](C)[C@H](CN(C)Cc2ccccc2)Oc2ccc(NC(=O)CCCCCC(=O)Nc3ccccc3N)cc2C1=O` here?
Its activity change is -61%.

Which activity change does the source give for `COc1ccc2c3c([nH]c2c1)[C@@H](CO)N(Cc1ccc2c(c1)OCO2)CC31CN(C(=O)Nc2c(C)noc2C)C1` here?
The activity change was -13.6%.

Which activity change does the source give for `C[C@H]1CN([C@@H](C)CO)C(=O)c2cccc(NC(=O)CCCCCC(=O)Nc3ccccc3N)c2O[C@@H]1CN(C)CC1CCCCC1` here?
Its activity change is -83.5% (active).

For `COc1cccc(S(=O)(=O)Nc2ccc3c(c2)[C@H]2C[C@H](CC(=O)O)O[C@H](CO)[C@H]2O3)c1`, which activity change is on record?
Its activity change is 19%.

For `CCCNC(=O)Nc1ccc2c(c1)C(=O)N(C)C[C@@H](OC)[C@@H](C)CN(Cc1ccccn1)[C@@H](C)CO2`, which activity change is on record?
Its activity change is -2.2%.

Which activity change does the source give for `O=C(NC1CCC1)[C@H]1[C@H](CO)[C@H]2Cn3c(ccc(-c4ccccc4)c3=O)[C@@H]1N2Cc1cocn1` here?
Its activity change is 10.7%.

Which activity change does the source give for `Cn1cnc(S(=O)(=O)NC[C@@H]2CC[C@@H]3[C@@H](CN3Cc3nccs3)O2)c1` here?
The activity change was 28.5%.

With `C[C@@H]1CCCCO[C@@H](CN(C)S(=O)(=O)c2cn(C)cn2)[C@@H](C)CN([C@@H](C)CO)C(=O)c2cc(NC(=O)Nc3ccc(C(F)(F)F)cc3)ccc2O1` as the compound, how does the activity change read?
Its activity change is -75.5%.

For `O=C(c1ccccc1F)N1CC(=O)N2[C@H](C1)[C@H](c1ccc(-c3ccc(F)cc3)cc1)[C@@H]2CO`, which activity change is on record?
Its activity change is -63.7%.

With `O=C(Cc1cccnc1)N1CC(=O)N2[C@H](CO)[C@H](c3ccc(C#CC4CCCC4)cc3)[C@@H]2C1` as the compound, how does the activity change read?
The activity change was -26.7%.

With `O=C(C1CCCC1)N1CC(=O)N2[C@@H](CO)[C@@H](c3ccc(-c4cccnc4)cc3)[C@@H]2C1` as the compound, how does the activity change read?
Its activity change is -20.4%.

For `O=C(C1CCCC1)N1CC(=O)N2[C@H](C1)[C@@H](c1ccc(-c3cccnc3)cc1)[C@@H]2CO`, which activity change is on record?
The activity change was -88.2% (active).

For `O=C(c1cccnc1)N1CC(=O)N2[C@H](CO)[C@H](c3ccc(-c4cccnc4)cc3)[C@@H]2C1`, which activity change is on record?
The activity change was 25.3%.

With `O=C(c1ccccc1F)N1CC(=O)N2[C@H](CO)[C@@H](c3ccc(-c4cccnc4)cc3)[C@H]2C1` as the compound, how does the activity change read?
Its activity change is 21.6%.

With `O=C(c1ccccc1F)N1CC(=O)N2[C@H](CO)[C@H](c3ccc(-c4cccnc4)cc3)[C@H]2C1` as the compound, how does the activity change read?
Its activity change is -85.7% (active).

For `O=C(Cc1cccnc1)N1CC(=O)N2[C@@H](CO)[C@H](c3ccc(C#CC4CC4)cc3)[C@@H]2C1`, which activity change is on record?
The activity change was -6.96%.

For `CN(C)CC#Cc1ccc([C@@H]2[C@H](CO)N3C(=O)CN(C(=O)Cc4cccnc4)C[C@@H]23)cc1`, which activity change is on record?
The activity change was -85.1% (active).

Reference: PubChem BioAssay AID1159554 (Broad Institute, 2015)
